The structures appear in SMILES notation. This is part of a sample that, as a whole, favours compounds with a hit. Of some 79,000 tested, about 15% had one in any assay. A number with no mark means an inactive call. Activity calls are given as the source filed them. No stated cut-off is given here; in the data, active means growth inhibition above about 70%; inactive means the rest.

The nature of one test: NCI Yeast Anticancer Drug Screen. Data for the sgs1 mgt1 strain (AID 161).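 Further: 0% = growth of cultures given vehicle only.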 The note with it: S. cerevisiae sgs1 mgt1 strain, at 50.0 µM, stronger effect = higher value. Summed up:
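Genetically altered yeast, compound exposure, growth inhibition relative to vehicle.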
Consider `C(=NCCc1ccccc1)c1ccccc1B1OB(c2ccccc2C=NCCc2ccccc2)OB(c2ccccc2C=NCCc2ccccc2)O1`, for which the growth inhibition is 99.7% (active).
With `O=[N+]([O-])c1ccc(-c2ccccc2Cl)c([N+](=O)[O-])c1`, the growth inhibition was 91.2% (active).
Still for that read-out and setting: the same measure for `CC12CCC(=O)C=C1CCC1C2CCC2(C)C(c3cnc[nH]3)CCC12` (stereo not drawn): 65.2%; for `COc1cccc(C2CC(C)(O)Oc3cc4c(cc32)OCO4)c1` (stereo not drawn): 29.4%; for `N/C(=N\N=C\c1cc(I)cc(I)c1O)NO`: 97.6% (active).
On the same count and under the same terms, next, `Cc1ccc2nn(-c3ccc(O)cc3)nc2c1`: 27%.
`COC(=O)C1=C(NC(=O)Nc2ccc(Cl)cc2)OC(C)(C)C1c1ccc(Cl)cc1` (stereo not drawn): the growth inhibition is 97.1% (active).
The same measure, in the same setting: next, `CCCC/C=C\CCCCCCCCCC1=C(O)C(=O)C=C(OC)C1=O`: 65.3%; `Cc1nn(C(=O)c2ccccc2O)c2c1C(c1ccco1)SC(N)=N2` (stereo not drawn): 57%; `CC1=C(CO)C(=O)O[C@@H]([C@@H](C)[C@H]2CC[C@H]3[C@@H]4C[C@@H](O)C5=CC=CC(=O)[C@]5(C)[C@H]4CC[C@]23C)C1`: 85.8% (active).
On the same count and under the same terms, the same measure for `O=C(CNC(=O)Nc1ccc(NC(=O)NCC(=O)Nc2ccc(C3=NCCN3)cc2)cc1)Nc1ccc(C2=NCCN2)cc1`: 98.8% (active).

The nature of a further test: NCI Yeast Anticancer Drug Screen. Data for the cln2 rad14 strain (AID 165).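 Further: 0% = growth equal to vehicle treated cultures.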 The conditions noted are these: S. cerevisiae cln2 rad14 strain, at 5.0 µM (retest, dose inferred, filed as 0.5), stronger effect = higher value. In short, it runs like this:
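Compounds are applied to the cln2 rad14 yeast strain, and growth is then compared with that of vehicle-treated cultures to give inhibition.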
With `CCCCCCCCCCS(=O)(=O)Nc1ccc(C(=O)NN)cc1`, the growth inhibition was 54%.
As for `ON(C(=Nc1ccc(Cl)cc1)c1ccccc1)c1ccccc1`, the growth inhibition is -11%.
On the same count and under the same terms, the same measure for `Cc1ccc(-c2c(N)[n+]([O-])c3ccccc3[n+]2[O-])cc1`: 46%; for `NC(=O)C12OC3CC(CC(C3)O1)O2`: -1%; for `C=C(C)[P+](C)(c1ccccc1)c1ccccc1`: 1%.
For the molecule `CCC(C)SC1SCC2C(=O)N(C)C3(CC3C)C(=O)OCC(NC(=O)c3nc4ccccc4cc3O)C(=O)NC(C)C(=O)N(C)C1C(=O)N(C)C1(CC1C)C(=O)OCC(NC(=O)c1nc3ccccc3cc1O)C(=O)NC(C)C(=O)N2C` (stereo not drawn), the growth inhibition was 79% (active).
As to `COc1ccc2ccc(=O)oc2c1CC=C(C)C`, the growth inhibition is 7%.
Same read-out and setting: next, `O=c1ccn(C2OC(COC(c3ccccc3)(c3ccccc3)c3ccccc3)C(O)C2O)c(=O)[nH]1` (stereo not drawn): 30%; `O=C1C(=O)C(Cc2ccccc2)(c2ccccc2)C(=O)N1c1ccccc1` (stereo not drawn): 3%; `CCC(O)C(O)(c1ccccc1)c1nc2ccccc2s1` (stereo not drawn): 7%.
On the same count and under the same terms, next, `c1ccc(-n2ncc3ccc4cccn4c32)cc1`: -13%; `O=C(c1ccc([N+](=O)[O-])cc1)C(Br)C(Br)c1ccnc2ccccc12` (stereo not drawn): -1%.
Same read-out and setting: the same measure for `[Cl][Sn]1([Cl])[CH2]CC[CH2][Sn]([Cl])([Cl])[CH2]CC[CH2][Sn]([Cl])([Cl])[CH2]CC[CH2][Sn]([Cl])([Cl])[CH2]CC[CH2]1`: -6%; for `Nc1ccc(O)c(=O)cc1`: -2%.
As to `CC(C)c1cc(C(=O)[O-])c(O)c(C(C)C)c1.CC(C)c1cc(C(=O)[O-])c(O)c(C(C)C)c1.CC(C)c1cc(C(=O)[O-])c(O)c(C(C)C)c1.CC(C)c1cc(C(=O)[O-])c(O)c(C(C)C)c1.CC(C)c1cc(C(=O)[O-])c(O)c(C(C)C)c1.CC(C)c1cc(C(=O)[O-])c(O)c(C(C)C)c1.[Cu+2].[Mn+2].[Mn+2]`, the growth inhibition is 34%.
Still for that read-out and setting: next, `CC1=C(C(=O)Nc2cccc(C(F)(F)F)c2)C(c2ccccc2F)C(C(=O)Nc2cccc(C(F)(F)F)c2)=C(C)N1`: 21%; `O=C(c1ccccc1)C(C(=O)c1ccccc1)c1ccc2ccccc2n1`: -2%.
Same read-out and setting: next, `NC(=S)N1N=C2c3ccccc3CC[C@H]2[C@@H]1c1cccs1`: 0%.
Still for that read-out and setting: the same measure for `O=CC(O)CN1CCCC1` (stereo not drawn): -4%.
On to `CCCCCN(CCCCC)CC(C)(C)C(O)c1ccc(OC)c2ccccc12` (stereo not drawn), for which the growth inhibition is -4%.
With `CSC(=S)n1nc(-c2cccs2)c(N=Nc2ccccc2)c1C(F)(F)F`, the growth inhibition was 6%.
The same measure, in the same setting: the same measure for `CC(O)C1CCCC[N+]1(C)C` (stereo not drawn): -5%; for `CCCCCCCCCCCC(=O)N(CCOC(=O)c1ccco1)CCOC(=O)c1ccco1`: 29%; for `CCOC(=O)NC(=S)Nc1ccsc1`: 0%.
Still for that read-out and setting: the same measure for `O=C(O)c1ccc(C(O)(c2ccccc2)c2ccccc2)cc1`: -1%; for `N#CSCCSCc1ccc(Cl)cc1`: -6%; for `CN(/N=C\c1ccc(Cl)cc1)C(c1ccc(Cl)cc1)N(C)/N=C/c1ccc(Cl)cc1` (stereo not drawn): 3%.

Source of the values: PubChem BioAssay (NCI).
